The panel holds about 83,000 compounds, 20% with a hit somewhere; the sample as a whole holds those more often.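 Growth was measured after 48 h exposure to one concentration of compound in 96-well plates. Values under 10 count as active.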 Unmarked numbers belong to inactive results. The source made the active and inactive calls.

In the first assay the test system is NCI-H226 lung. The assay can be described thus: NCI-60 one-dose screen, 48 h (100 = growth as untreated, 0 = no growth, -100 = all killed). Particulars: 10 µM.
On to `COc1ccc(C2c3sc4ccc(C)cc4c3Oc3nc(N)nc(N)c32)cc1` (centres undefined), for which the growth is 78.5%. The same measure, in the same setting: in the case of `Cc1cc(N=C2NC(=O)S/C2=C\c2ccc(F)cc2)n[nH]1` it was 17.1%. Still for that read-out and setting: in the case of `Cn1cc(-c2nnc(N)nc2-c2c[nH]c3ccccc23)c2cc(Br)cnc21` it was 17.9%. Still for that read-out and setting: to `O=C(CC(=O)Nc1ccc(Oc2ncnc3scc(Nc4n[nH]c(=S)s4)c23)cc1)Nc1ccc(Cl)cc1` belongs 67.8%; to `O=C1NC2C=CC=CC2/C1=C1/SC(=S)N(C2CC(=O)N(c3ccc(Br)cc3)C2=O)C1=O` (centres undefined), 91.3%; to `CC1(C)CC(=O)C2=C(C1)N(Cc1ccc(C(=O)O)cc1)C1=C(C(=O)CC(C)(C)C1)C2c1ccc(Cl)cc1`, 108%. In the case of `Cc1ccc2c(c1)C(=O)/C(=C/c1ccc([N+](=O)[O-])cc1)S2`, the growth is 52.2%. On the same count and under the same terms, in the case of `O=C(Nc1ccc(OCc2ccc(Cl)cc2)cc1)Nc1ccc(Cl)c(C(F)(F)F)c1` it was 6.46% (active); in that of `Cn1cc(-c2nc(N)nnc2-c2c[nH]c3ccccc23)c2cc(Br)cnc21`, 0.98% (active). On to `O=C(CSc1nc2ccccc2c(=O)n1-c1ccc(Cl)cc1)Nc1ccc(-c2nc3ccccc3[nH]2)cc1`, for which the growth is 30.1%.

As for `Cc1ccc2c(c1)C(=O)/C(=C/c1c[nH]c3ccccc13)S2`, the growth was 40.8%. Still for that read-out and setting: to `COc1cccc(O)c1/C=C1\SCc2cc3c(OC)cccc3[o+]c21` belongs 98.2%. Still for that read-out and setting: to `COc1cc(C2CC(c3ccc(Oc4ccc(Cl)cc4)cc3)=NN2c2nc(-c3ccc(Cl)cc3)c(C#N)c(N3CCOCC3)n2)cc(OC)c1OC` (centres undefined) belongs 90.4%. On to `O=C(Nc1ccc(OCC(=O)c2ccc(Cl)cc2)cc1)Nc1ccc(Cl)c(C(F)(F)F)c1`, for which the growth was 38%. Same read-out and setting: to `Cc1ccc2sc3c(c2c1)Oc1nc[nH]c(=O)c1C3c1cccc(F)c1` (centres undefined) belongs 80.6%; to `Cc1cc(N=C2NC(=O)/C(=C/c3cc(C(C)(C)C)c(O)c(C(C)(C)C)c3)S2)n[nH]1`, 10.3%.

Take `COc1ccc(C2c3sc4ccc(C)cc4c3Oc3nc[nH]c(=O)c32)cc1` (centres undefined): the growth is 80.5%. Same read-out and setting: in the case of `COc1cccc(C(=O)CSc2nc(-c3ccc(OCc4ccccc4)c(OC)c3)c(C#N)c(=O)[nH]2)c1` it was 86.6%; in that of `Cc1ccc(COc2ccc(NC(=O)Nc3ccc(Cl)c(C(F)(F)F)c3)cc2)cc1`, 75.7%.

Turning to `CC(C)(C)c1cc(/C=C2\S/C(=N/c3ncn[nH]3)NC2=O)cc(C(C)(C)C)c1O`, the growth was 5.38% (active). On the same count and under the same terms, to `Cn1cc(/C=C(/SS/C(=C/c2cn(C)c3cccc(C(=O)O)c23)C(=O)O)C(=O)O)c2c(C(=O)O)cccc21` belongs 97.7%; to `COc1ccc(C(=O)COc2ccc(NC(=O)Nc3ccccc3)cc2)cc1`, 87.6%; to `CCn1c(SCC(=O)Nc2ccc(-c3nc4ccccc4[nH]3)cc2)nc2ccccc2c1=O`, -65.5% (active). In the case of `O=C(Nc1ccc(OCc2ccc(F)cc2)cc1)Nc1ccc(Cl)c(C(F)(F)F)c1`, the growth is 15%.

Turning to `O=C(CC(=O)Nc1ccc(Oc2ncnc3scc(Nc4n[nH]c(=S)s4)c23)cc1)Nc1ccc(Br)cc1`, the growth was 94.4%. The same measure, in the same setting: to `COc1ccc(C(=O)COc2ccc(NC(=O)Nc3ccc(Cl)c(C(F)(F)F)c3)cc2)cc1` belongs 4.95% (active); to `O=C(Nc1ccc(Oc2ncnc3scc(Nc4n[nH]c(=S)s4)c23)cc1)C1(C(=O)Nc2cccc(C(F)(F)F)c2)CC1`, 72.2%. Still for that read-out and setting: to `O=C1NC(=S)S/C1=C\c1cn(-c2ccccc2)nc1-c1ccc([N+](=O)[O-])cc1` belongs 13.2%; to `O=C(CSc1nc2ccccc2c(=O)n1-c1ccc(Cl)cc1)Nc1ccc(-c2nc3ccc([N+](=O)[O-])cc3[nH]2)cc1`, 0.985% (active).

In another assay the test system is NCI-H322M lung. The assay is described as above. Particulars: 10 µM.
In the case of `COc1ccc(C2c3sc4ccc(C)cc4c3Oc3nc(N)nc(N)c32)cc1` (centres undefined), the growth was 89.3%. As for `Cc1cc(N=C2NC(=O)S/C2=C\c2ccc(F)cc2)n[nH]1`, the growth is 32.3%.

In the case of `Cn1cc(-c2nnc(N)nc2-c2c[nH]c3ccccc23)c2cc(Br)cnc21`, the growth is 65.2%. On the same count and under the same terms, to `O=C(CC(=O)Nc1ccc(Oc2ncnc3scc(Nc4n[nH]c(=S)s4)c23)cc1)Nc1ccc(Cl)cc1` belongs 94.5%; to `O=C1NC2C=CC=CC2/C1=C1/SC(=S)N(C2CC(=O)N(c3ccc(Br)cc3)C2=O)C1=O` (centres undefined), 101%. Same read-out and setting: in the case of `CC1(C)CC(=O)C2=C(C1)N(Cc1ccc(C(=O)O)cc1)C1=C(C(=O)CC(C)(C)C1)C2c1ccc(Cl)cc1` it was 93.7%. Take `Cc1ccc2c(c1)C(=O)/C(=C/c1ccc([N+](=O)[O-])cc1)S2`: the growth is 105%. Same read-out and setting: to `O=C(Nc1ccc(OCc2ccc(Cl)cc2)cc1)Nc1ccc(Cl)c(C(F)(F)F)c1` belongs 25.9%.

For the compound `Cn1cc(-c2nc(N)nnc2-c2c[nH]c3ccccc23)c2cc(Br)cnc21`, the growth is 37.2%. Still for that read-out and setting: to `O=C(CSc1nc2ccccc2c(=O)n1-c1ccc(Cl)cc1)Nc1ccc(-c2nc3ccccc3[nH]2)cc1` belongs 37.5%; to `Cc1ccc2c(c1)C(=O)/C(=C/c1c[nH]c3ccccc13)S2`, 72.2%.

Take `COc1cccc(O)c1/C=C1\SCc2cc3c(OC)cccc3[o+]c21`: the growth is 103%. On the same count and under the same terms, in the case of `COc1cc(C2CC(c3ccc(Oc4ccc(Cl)cc4)cc3)=NN2c2nc(-c3ccc(Cl)cc3)c(C#N)c(N3CCOCC3)n2)cc(OC)c1OC` (centres undefined) it was 98%; in that of `O=C(Nc1ccc(OCC(=O)c2ccc(Cl)cc2)cc1)Nc1ccc(Cl)c(C(F)(F)F)c1`, 49.1%. The same measure, in the same setting: in the case of `Cc1ccc2sc3c(c2c1)Oc1nc[nH]c(=O)c1C3c1cccc(F)c1` (centres undefined) it was 96.7%; in that of `Cc1cc(N=C2NC(=O)/C(=C/c3cc(C(C)(C)C)c(O)c(C(C)(C)C)c3)S2)n[nH]1`, 28.6%; in that of `COc1ccc(C2c3sc4ccc(C)cc4c3Oc3nc[nH]c(=O)c32)cc1` (centres undefined), 105%.

For the compound `COc1cccc(C(=O)CSc2nc(-c3ccc(OCc4ccccc4)c(OC)c3)c(C#N)c(=O)[nH]2)c1`, the growth was 88.3%. The same measure, in the same setting: to `Cc1ccc(COc2ccc(NC(=O)Nc3ccc(Cl)c(C(F)(F)F)c3)cc2)cc1` belongs 77.4%; to `O=C(O)CCN1C(=O)/C(=C/C=C/c2ccc([N+](=O)[O-])o2)SC1=S`, 31%; to `CC(C)(C)c1cc(/C=C2\S/C(=N/c3ncn[nH]3)NC2=O)cc(C(C)(C)C)c1O`, 17%. The same measure, in the same setting: to `Cn1cc(/C=C(/SS/C(=C/c2cn(C)c3cccc(C(=O)O)c23)C(=O)O)C(=O)O)c2c(C(=O)O)cccc21` belongs 102%; to `COc1ccc(C(=O)COc2ccc(NC(=O)Nc3ccccc3)cc2)cc1`, 88.5%. The same measure, in the same setting: to `CCn1c(SCC(=O)Nc2ccc(-c3nc4ccccc4[nH]3)cc2)nc2ccccc2c1=O` belongs -68.3% (active); to `O=C(Nc1ccc(OCc2ccc(F)cc2)cc1)Nc1ccc(Cl)c(C(F)(F)F)c1`, 21.9%.

Regarding `O=C(CC(=O)Nc1ccc(Oc2ncnc3scc(Nc4n[nH]c(=S)s4)c23)cc1)Nc1ccc(Br)cc1`, the growth is 106%. For `COc1ccc(C(=O)COc2ccc(NC(=O)Nc3ccc(Cl)c(C(F)(F)F)c3)cc2)cc1`, the growth was 36.3%. On the same count and under the same terms, in the case of `O=C(Nc1ccc(Oc2ncnc3scc(Nc4n[nH]c(=S)s4)c23)cc1)C1(C(=O)Nc2cccc(C(F)(F)F)c2)CC1` it was 101%; in that of `O=C1NC(=S)S/C1=C\c1cn(-c2ccccc2)nc1-c1ccc([N+](=O)[O-])cc1`, 30.5%; in that of `O=C(CSc1nc2ccccc2c(=O)n1-c1ccc(Cl)cc1)Nc1ccc(-c2nc3ccc([N+](=O)[O-])cc3[nH]2)cc1`, 72.4%.

For the origin of these results see PubChem BioAssay (NCI).
